Compound activity deposited in PubChem BioAssay by National Center for Advancing Translational Sciences (NCATS).
The list is not random: actives were taken first. Their share in the collection is about 1.4%.
BRCA1 expr act = qHTS Assay to Identify Small Molecule Activators of BRCA1 Expression | Potency, µM (top dose mostly 46.1 µM), for inactives: top-dose activation, hits mostly activators | 1.1% of 380,000 active | AID 624202, 2012 | MCF7-BRCA1-FFLuc reporter, luminescence, 48 h; response scale: scaled: vehicle 0%, 10 µM genistein 100%; further: nearly all actives have a fitted effect of over 80% in size
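First, MCF7-BRCA1-FFLuc cells (2000/well) attach for 2 h; next, compounds are pin-added and incubated 48 h at 37 °C; finally, luciferase reagent is added and luminescence read after 15 min.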
EPAC1 ag = qHTS for Agonist of cAMP-regulated guanine nucleotide exchange factor 3 (EPAC1): primary screen | 0.073% of 360,000 active | AID 720707, 2013 | Potency, µM (titrated, usually from 154 µM), for inactives: at the top dose activation, usual class: activators | EPAC1 agonist qHTS, biochemical assay; response scale: 100% = response to 6.5 mM cAMP; further: nearly all actives have a fitted effect of over 60% in size
Target sequence (O95398 whole entry, looked up): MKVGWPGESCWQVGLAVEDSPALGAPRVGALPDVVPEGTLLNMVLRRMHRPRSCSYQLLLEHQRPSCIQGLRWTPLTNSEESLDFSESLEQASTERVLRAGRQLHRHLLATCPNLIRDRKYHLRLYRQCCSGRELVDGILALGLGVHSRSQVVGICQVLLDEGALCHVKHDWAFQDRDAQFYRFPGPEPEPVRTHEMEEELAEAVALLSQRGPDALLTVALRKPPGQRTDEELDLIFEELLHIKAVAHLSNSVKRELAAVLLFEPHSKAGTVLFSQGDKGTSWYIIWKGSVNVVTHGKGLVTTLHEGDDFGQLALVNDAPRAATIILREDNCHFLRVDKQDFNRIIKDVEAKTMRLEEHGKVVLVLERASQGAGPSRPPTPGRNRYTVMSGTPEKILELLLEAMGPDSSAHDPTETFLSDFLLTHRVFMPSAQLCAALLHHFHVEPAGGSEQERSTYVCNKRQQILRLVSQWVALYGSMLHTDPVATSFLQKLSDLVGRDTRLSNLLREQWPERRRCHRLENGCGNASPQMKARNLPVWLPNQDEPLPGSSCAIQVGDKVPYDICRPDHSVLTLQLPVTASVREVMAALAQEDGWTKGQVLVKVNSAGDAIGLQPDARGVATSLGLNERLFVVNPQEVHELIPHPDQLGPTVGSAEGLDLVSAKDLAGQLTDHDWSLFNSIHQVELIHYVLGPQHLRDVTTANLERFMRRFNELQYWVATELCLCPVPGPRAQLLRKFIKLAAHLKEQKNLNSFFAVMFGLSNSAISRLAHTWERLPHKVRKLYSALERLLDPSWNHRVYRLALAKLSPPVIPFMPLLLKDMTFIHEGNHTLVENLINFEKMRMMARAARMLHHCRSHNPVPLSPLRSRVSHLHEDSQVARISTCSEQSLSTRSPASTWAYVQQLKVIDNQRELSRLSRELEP
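EPAC1 100 nM, Rap1B–BODIPY-GDP 250 nM, unlabeled GDP 50 uM; compound titration; 5 min RT; kinetic read ex480/em540 at 5-min intervals ×30 min; data normalized to 6.5 mM cAMP agonist control.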
EPAC2 agonist = qHTS for Agonist of cAMP-regulated guanine nucleotide exchange factor 4 (EPAC2): primary screen. Rap guanine nucleotide exchange factor 4 (Homo sapiens), Q8WZA2. EPAC2 activation, biochemical qHTS; response scale: 100% = 6.5 mM cAMP response. Potency, µM (titrated, usually from 154 µM), inactives show top-dose activation, most hits filed as activators. 0.079% of 360,000 active. AID 720711, 2013; further: nearly all actives have a fitted effect of over 50% in size
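Setup: EPAC2 100 nM, labeled Rap1B complex 250 nM, free GDP 50 uM. Compound titrations pinned in, brief spin, 5 min room temperature incubation. Kinetic fluorescence read over 30 min, normalized to 6.5 mM cAMP.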
EPAC1 antagonist = qHTS for Antagonist of cAMP-regulated guanine nucleotide exchange factor 3 (EPAC1): primary screen; Rap guanine nucleotide exchange factor 3 (Homo sapiens), O95398; EPAC1 GEF assay, Rap1b-BODIPY-GDP exchange fluorescence; Potency, µM (series often up to 115 µM), inactives show at the highest dose activity change, negative = inhibition, most hits filed as inhibitors; 0.14% of 360,000 active; AID 720709, 2013;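 further: plate controls were vehicle for no effect and positive control for full effect; nearly all actives have a fitted effect of over 50% in size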
EPAC2 antagonist = qHTS for Antagonist of cAMP-regulated guanine nucleotide exchange factor 2 (EPAC2): primary screen; Rap guanine nucleotide exchange factor 4 (Homo sapiens), Q8WZA2; EPAC2 GEF exchange of Rap1B-BODIPY-GDP, fluorescence; Potency, µM (highest dose often 114 µM), inactives show at the top dose activity, negative = inhibition, actives largely listed as inhibitors; 0.18% of 360,000 active; further: on the % scale 0 is the no-effect control and ±100 the full control effect; nearly all actives have a fitted effect of over 45% in size
USP1 inh = Inhibitors of USP1/UAF1: Primary Screen | Potency, µM (series often up to 57.1 µM), for the others: at the top dose activity change, negative = inhibition, hits mostly inhibitors | Ubiquitin carboxyl-terminal hydrolase 1 (Homo sapiens), O94782 | recombinant USP1/UAF1, Ub-Rhodamine cleavage fluorescence | 0.23% of 390,000 active | AID 743255, 2014; further: on the % scale 0 is the no-effect control and ±100 the full control effect; nearly all actives have a fitted effect of over 60% in size
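USP1/UAF1 complex at 1 nM was preincubated with compound for 15 min at room temperature, then Ub-Rho substrate (150nM final) was added. Fluorescence (480/540 nm) was read kinetically, 6 reads every 60 seconds.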
The depositor's hits bear a star; ? = inconclusive; . = not tested or not shown; [ ] = another dose, or the depositor's remark. The call rests on the fitted dose curve; in most records, active means well fitted curve in the direction sought with a large enough effect; inconclusive means small, poorly fitted or top-dose-only effect, or another doubt; inactive means no such curve, though single readings can be large; an effect the other way counts as inactive or inconclusive. Potency means the concentration at half of the fitted maximal effect.

SMILES	BRCA1 expr act	EPAC1 ag	EPAC2 agonist	EPAC1 antagonist	EPAC2 antagonist	USP1 inh
c1ccc(-c2ccc(-c3csc4ncnc(Sc5nnnn5-c5ccccc5)c34)cc2)cc1	-3%	.	.	.	.	.
CN(C)c1ccc(Cc2cc3c(O)ccc(O)c3cc(Cc3ccc(N(C)C)cc3)c2=O)cc1	20%	9%	10%	50µM*	-5%	?
O/N=C/c1ccc(OCc2ccccc2)c(Cl)c1	10µM*	3%	21%	1%	-7%	-22%
COc1ccc2c(c1)c(CC(=O)Nc1cc(C)cc(C)c1)c(C)n2C(=O)c1ccc(Cl)cc1	.	.	.	.	.	-2%
S=C1Cc2ccccc2N1	-103%	9%	11%	?	-23%	28µM*
COc1ccc(-c2cc(C(F)F)n3ncc(C(=O)N4CCc5ccccc54)c3n2)cc1	-73%	-15%	100µM*	-18%	59%	-10%
CCC(C(=O)Nc1ccccc1N1CCCC1)c1ccccc1 (stereo not given)	-27%	-1%	-6%	-4%	5%	-9%
CCOC(=O)c1cnn(-c2ncnc3c2oc2ccccc23)c1N	3.2µM*	-4%	2%	6%	14%	-12%
O=C1CSC(=S)N1/N=C/c1ccc(O)c(O)c1O	-4%	-10%	3%	25µM*	19%	?
Cc1ccc2c(c1)c1c(c(=O)n(-c3cccc(Cl)c3)c(=O)n1CC(=O)c1ccc(Cl)cc1)n2C	.	.	.	.	.	-21%
CC(C)Oc1ccc(C(=O)NCc2cccs2)cc1	13µM*	6%	10%	-2%	-4%	-1%
COc1ccc(Br)c(Cn2c(C)c(C(=O)NCc3cccc([N+](=O)[O-])c3)sc2=O)c1	-10%	-1%	5%	-2%	2%	.
O=C(c1ccccc1)N1CCC(=O)N1c1ccccc1	-7%	-6%	-5%	8%	7%	-16%
CCC1CCCCN1CC(=O)N1CCCc2c1c(=O)oc1ccc(OCc3ccccc3)cc21 (stereo not given)	.	.	.	.	.	-11%
COC(=O)C1(Cc2ccccc2)NC(c2ccc(F)cc2)C2C(=O)N(C)C(=O)C21 (stereo not given)	-22%	-8%	7.9µM*	11%	-2%	-13%
Nc1ccc(Oc2ncccn2)cc1	-12%	4%	25%	?	-29%	7.9µM*
O=C(Nc1ccc(-c2ccc([N+](=O)[O-])cc2)cc1)c1ccccc1F	4%	-3%	1%	14%	9%	-13%
CC1=C(C(=O)OC(C)C)C(c2ccc(C)o2)C(C(=O)OC(C)C)=C(C)N1	-13%	1%	-11%	?	?	-14%
CC(C)c1ccc(C2CC(=O)c3cnc(NC(=O)c4ccco4)nc3C2)cc1 (stereo not given)	10µM*	-9%	-4%	-10%	?	?
CS/C(Nc1cc(Cl)ccc1Cl)=C(/C#N)C(=O)c1ccco1	-9%	-9%	3%	50µM*	-4%	?
O=C(Nc1ccc2c(c1)OCCO2)C(CCc1ccccc1)N1CCC(Cc2ccccc2)CC1 (stereo not given)	15%	6%	10%	-28%	-14%	.
CCOc1ccc(OCc2ccc(C(=O)N3CCOCC3)cc2)cc1	31%[1.84 µM]	3%	6%	-2%	8%	-22%
COc1ccc(Nc2nc(N)c3ccccc3n2)c(OC)c1	3.5µM*	4%	10%	3%	4%	-10%
O=C(Nc1ccc2ccccc2c1)c1nc(S(=O)(=O)Cc2ccccc2F)ncc1Cl	-61%	.	.	.	.	.
CCOC(=O)c1c2c(n(Cc3ccccc3)c1C)C(=O)C(=O)c1ccccc1-2	-97%	2%	0%	-18%	-1%	2.5µM*
SMILES	BRCA1 expr act	EPAC1 ag	EPAC2 agonist	EPAC1 antagonist	EPAC2 antagonist	USP1 inh
O=C(Nc1ccc2c(c1)OCO2)c1c(F)cccc1F	4.5µM*	7%	10%	-1%	-3%	-2%
NC1=NC(=O)/C(=C\c2ccc(-c3ccccc3[N+](=O)[O-])o2)S1	-27%	.	.	.	.	.
Fc1ccc(CSc2nnc(-c3cccs3)o2)cc1	?	16%	20%	-4%	-3%	-14%
CCc1nc2c(OCc3cccc(Cl)c3)cccn2c1N(C)C(=O)C(C)C	-39%	1%	11%	-14%	2%	.
C/C(=N\Nc1ccccn1)c1ccc(N2CCOCC2)cc1	4.5µM*	-1%	-7%	10%	-1%	-19%
COc1cccc(CC(=O)N2CCC(n3nccc3NC(=O)C3CC3)CC2)c1	-18%	-7%	10%	2%	6%	-10%
COc1cc(Cl)c(C)cc1NC(=O)CCn1c(=O)c2cccn2c2cccnc21	.	.	.	.	.	-25%
CCc1oc2ccccc2c1C(=O)c1cc(Br)c(O)c(Br)c1	6%	-11%	-11%	?	10µM*	?
CC(=O)c1ccc(N2CCN(c3ncccn3)CC2)cc1	10µM*	9%	0%	-10%	-4%	-23%
COc1ccc(N)c2c1C(=O)c1ccccc1C2=O	?	-3%	-3%	3%	-18%	-6%
Cc1ccc2nc(SC(Cc3cc(Cl)ccc3Cl)C(=O)O)[nH]c2c1 (stereo not given)	.	.	.	.	.	-29%
Oc1ccc(N=Cc2ccc(-c3cccs3)s2)cc1	-70%	18%	25%	32µM*	?	13µM*
C=CCn1c2ccccc2c2n[nH]c(=S)nc21	-26%	7%	12%	-11%	-2%	2%
Cn1cccc1C(=O)C(=O)Nc1ccccc1C(F)(F)F	3%	-5%	7%	-7%	3%	-15%
CCOC(=O)c1oc2ccc(CNC3CCCCC3)c(Cl)c2c1C	-10%	10%	12%	-3%	-7%	?
CCOC(=O)C(C)Oc1cccc2c(=O)n(CC(=O)Nc3ccc(OC)cc3)ccc12 (stereo not given)	-9%	-11%	-4%	-27%	24%	.
Cc1ccc(-c2cc(N)n3nc(-c4ccc(C)cc4)cc3n2)cc1	-24%	-4%	0%	2%	-4%	-12%
O=C(CSc1ccc(-c2ccco2)nn1)c1cccc([N+](=O)[O-])c1	4%	0%	4%	20µM*	17%	-14%
CC(C)CN(C(=O)COc1ccc(-c2nnco2)cc1)C1CCS(=O)(=O)C1 (stereo not given)	1%	-7%	0%	9%	5%	-9%
CC(C)c1cc(N2CCN(C(=O)c3ccco3)CC2)n2c(nc3ccccc32)c1C#N	-30%	3%	0%	-3%	-4%	-11%
